# Experimental data taken from PubChem BioAssay AID1345085 (National Center for Advancing Translational Sciences (NCATS), 2018).
# Inconclusive results are not listed. A number with no mark means an inactive call. Activity calls are given as the source filed them. The call rests on the fitted dose curve; in most records, active means well fitted cell-killing curve with a large enough effect; inconclusive means small, poorly fitted or top-dose-only effect, or effect the other way; inactive means no such curve, though single readings can be large or run the other way.
# System: CAOV3
# Test: Confirmatory qHTS for gynecologic anti-cancer compounds from libraries of approved drugs and bioactive compounds; further: nearly all actives have a fitted effect of over 55% in size
# Details: gynecologic cancer cell panel viability, ATPlite luminescence, 48 h; series mostly up to 57.6 µM
# Outline: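 Cells (1,000/well) plated 16 h, then exposed 48 h at 37 °C to 11 concentrations (1:3) from 57.5 uM to 0.977 nM. Viability by ATPlite luminescence after 15 min; IC50 derived, with HEK 293T used for selectivity index.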
# On the % scale 0 is the no-effect control and ±100 the full control effect; potency means the concentration at half of the fitted maximal effect.
Structure (SMILES),Potency,"activity change, negative = viability loss"
Cn1cc(-c2ccc3ncc(Cc4ccc5ncccc5c4)n3n2)cn1,inactive,
COc1c(C)c2c(c(O)c1C/C=C(\C)CCC(=O)OCCN1CCOCC1)C(=O)OC2,inactive,
Cc1cc(C(=O)N2CCN(c3cccc(Cl)c3)CC2)n(-c2ccccc2)n1,inactive,
Cc1cnc(CNC(=O)c2c(=O)c3ccc(N4CCCN(C)CC4)nc3n3c2sc2ccccc23)cn1,,22.5% [at 10.7 µM]
Cc1cc(Nc2cc(N3CCN(C)CC3)nc(Sc3ccc(NC(=O)C4CC4)cc3)n2)n[nH]1,inactive,
CCC1=CC2CN(C1)Cc1c([nH]c3ccccc13)[C@@](C(=O)OC)(c1cc3c(cc1OC)N(C)[C@H]1[C@@](O)(C(=O)OC)[C@H](OC(C)=O)[C@]4(CC)C=CCN5CC[C@]31[C@@H]54)C2 (some centres undefined),inactive,
Nc1nc(Cl)nc2c1ncn2C1OC(CO)C(O)C1F (centres undefined),0.544 µM (active),
CC(Oc1cc(-n2cnc3ccc(CN4CCN(C)CC4)cc32)sc1C(N)=O)c1ccccc1C(F)(F)F (centres undefined),27.3 µM (active),
CN[C@@H](C)C(=O)N[C@H]1CN(C(=O)CC(C)C)CC[C@H]2CC[C@@H](C(=O)NC(c3ccccc3)c3ccccc3)N2C1=O,inactive,
CC(C)C[C@H](NC(=O)[C@@H](NC(=O)c1cccc(-c2ccccc2)n1)[C@@H](C)O)B(O)O,0.172 µM (active),
CCCCc1oc2ccccc2c1C(=O)c1cc(I)c(OCCN(CC)CC)c(I)c1,79.4 µM (active),
CN(C)CCC(CSc1ccccc1)Nc1ccc(S(=O)(=O)NC(=O)c2ccc(N3CCN(Cc4ccccc4-c4ccc(Cl)cc4)CC3)cc2)cc1[N+](=O)[O-] (centres undefined),9.68 µM (active),
COc1cc2c(Oc3ccc(-c4cnc(Nc5ccc(F)cc5)n(C)c4=O)cc3F)ccnc2cc1OCCCN1CCOCC1,19.3 µM (active),
CS(=O)(=O)c1ccc(C(=O)Nc2ccc(Cl)c(-c3ccccn3)c2)c(Cl)c1,inactive,
Cn1cc(-c2[nH]c3cc(NC(=O)[C@H](N)C4CCCCC4)cc4c3c2C=NNC4=O)cn1,3.85 µM (active),
Cc1ccc(C(=O)N(CCCN)C(c2oc3cc(Cl)ccc3c(=O)c2Cc2ccccc2)C(C)C)cc1 (centres undefined),27.3 µM (active),
NS(=O)(=O)OC[C@@H]1C[C@@H](n2ccc3c(N[C@H]4CCc5ccccc54)ncnc32)C[C@@H]1O,3.06 µM (active),

Structure (SMILES),Potency,"activity change, negative = viability loss"
C=CC(=O)Nc1cc2c(Nc3ccc(F)c(Cl)c3)ncnc2cc1OCCCN1CCOCC1,27.3 µM (active),
OC[C@H]1O[C@@H](n2cnc3c(=S)nc[nH]c32)[C@H](O)[C@@H]1O,1.37 µM (active),
Cc1c(C)n(Cc2ccc(-c3ccccc3C(=O)O)cc2)c2ccc(C(=O)N[C@@H](C)c3ccc([N+](=O)[O-])cc3)cc12,inactive,
O=C(c1ccc(/C=C/c2n[nH]c3ccccc23)cc1)N1CCNCC1,19.3 µM (active),
COc1cc2c(c(OC)c1OC)-c1ccc(OC)c(=O)cc1[C@@H](NC(C)=O)CC2,inactive,
Cc1cc(Nc2nc(N[C@@H](C)c3ncc(F)cn3)ncc2Cl)n[nH]1,7.69 µM (active),
Cc1cnc(Nc2ccc(CN3CCOCC3)cc2)nc1Nc1cccc(S(=O)(=O)NC(C)(C)C)c1,3.85 µM (active),
Cc1cc(Nc2cc(N3CCN(C)CC3)nc(/C=C/c3ccccc3)n2)n[nH]1,7.69 µM (active),
COc1ccc(CCC(=O)c2c(O)cc(O[C@@H]3O[C@H](CO)[C@@H](O)[C@H](O)[C@H]3O[C@@H]3O[C@@H](C)[C@H](O)[C@@H](O)[C@H]3O)cc2O)cc1O,inactive,
Cc1nc(Nc2n[nH]c3c2CN(C(=O)NC(CN(C)C)c2ccccc2)C3(C)C)c2sccc2n1 (centres undefined),0.306 µM (active),
CC[C@@]1(O)C(=O)OCc2c1cc1n(c2=O)Cc2cc3cc(O)ccc3nc2-1,0.109 µM (active),
OCc1ccc(-c2ccc(-c3ccc(CO)s3)o2)s1,0.668 µM (active),
O=C1N(c2ccccc2)c2ccccc2C1(Cc1ccncc1)Cc1ccncc1,inactive,
CCOc1ccc(Nc2nc(-c3c(C)nc4ccccn34)cs2)cc1,inactive,
CCOc1cc2ncc(C#N)c(Nc3ccc(F)c(Cl)c3)c2cc1NC(=O)/C=C/CN(C)C,19.3 µM (active),
COc1ccc2cc3[n+](cc2c1OC)CCc1cc2c(cc1-3)OCO2,inactive,
O=C1NC(=O)C(c2cnc3ccccn23)=C1c1cn2c3c(cccc13)CN(C(=O)N1CCOCC1)CC2,inactive,
